Measured values: PubChem BioAssay (NCI)
About 83,000 compounds went through this panel and 20% of them were active in at least one assay; those are over-represented in the sample as a whole.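 Step 1: grow cells in 96-well plates. Step 2: add test compound at a single concentration. Step 3: incubate 48 h. Step 4: record percent growth.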 Activity calls are given as the source filed them. Rule for the calls: active = growth percent below 10; inactive = the rest.

Tests used:
Assay in all cases: NCI-60 one-dose screen, 48 h (100 = growth as untreated, 0 = no growth, -100 = all killed)
[1] = test system: NCI-H23 lung; conditions: 10 µM unless noted
[2] = test system: NCI-H226 lung; conditions: 10 µM unless noted
[3] = test system: NCI-H322M lung; conditions: 10 µM unless noted
[4] = test system: HOP-62 NSCLC; conditions: 10 µM unless noted
[5] = test system: NCI-H460 lung; conditions: 10 µM unless noted
[6] = test system: HOP-92 NSCLC; conditions: 10 µM unless noted
[7] = test system: NCI-H522 lung; conditions: 10 µM unless noted
[8] = test system: A549/ATCC NSCLC; conditions: 10 µM unless noted
[9] = test system: 786-0 renal; conditions: 10 µM unless noted
[10] = test system: COLO 205 colon; conditions: 10 µM unless noted
[11] = test system: DU-145 prostate; conditions: 10 µM unless noted
[12] = test system: K-562 leukemia; conditions: 10 µM unless noted
[13] = test system: MALME-3M melanoma; conditions: 10 µM unless noted
[14] = test system: MDA-MB-231 breast; conditions: 10 µM unless noted
[15] = test system: SF-268 CNS; conditions: 10 µM unless noted
[16] = test system: SF-295 CNS; conditions: 10 µM unless noted
[17] = test system: SF-539 CNS; conditions: 10 µM unless noted
[18] = test system: UACC-257 melanoma; conditions: 10 µM
[19] = test system: M14 melanoma; conditions: 10 µM unless noted

Measured: growth

COc1cc(C2C=C(C)N=C3SC=CN32)cc(OC)c1OC (stereo not drawn)
inactive: [1] 108% | [2] 103% | [3] 105% | [4] 106% | [5] 105% | [6] 91.6% | [7] 97.2% | [8] 107% | [9] 113% | [10] 113% | [11] 112% | [12] 123% | [13] 104% | [14] 100% | [15] 104% | [16] 108% | [17] 116% | [18] 102% | [19] 107%

COc1cc(CCn2nnc3c(NCCCCO)ncnc32)cc(OC)c1
inactive: [1] 94.5% | [2] 99.3% | [3] 99.3% | [4] 113% | [5] 105% | [6] 83.8% | [7] 111% | [8] 101% | [9] 105% | [10] 109% | [11] 104% | [12] 116% | [13] 111% | [14] 120% | [15] 105% | [16] 105% | [17] 111% | [18] 103% | [19] 90.3%

c1ccc(CCn2nnc3c(Nc4ccc(N5CCOCC5)cc4)ncnc32)cc1
active: [6] -2.53%
inactive: [1] 102% | [2] 90.2% | [3] 106% | [4] 91.1% | [5] 89% | [7] 80.2% | [8] 74.1% | [9] 87.1% | [10] 90.1% | [11] 105% | [12] 27.1% | [13] 69.2% | [14] 78.4% | [15] 107% | [16] 94.1% | [17] 82.2% | [18] 68.6% | [19] 44%

COc1cccc(NC(=O)Cn2cc3c(=O)oc4ccccc4c3n2)c1
inactive: [1] 102% | [2] 104% | [3] 98.9% | [4] 116% | [5] 101% | [6] 93.8% | [7] 83.1% | [8] 105% | [9] 98.4% | [10] 101% | [11] 103% | [12] 103% | [13] 103% | [14] 96.6% | [15] 103% | [16] 97.2% | [17] 102% | [18] 101% | [19] 101%

Cc1cc(Nc2nc(-c3ccncc3)nc3ccccc23)n[nH]1
inactive: [1] 80.2% | [2] 79.1% | [3] 75.7% | [4] 95.1% | [5] 66.1% | [6] 54.9% | [7] 58.7% | [8] 41.9% | [9] 48.2% | [10] 31.7% | [11] 79.7% | [12] 38.1% | [13] 88.8% | [14] 84.1% | [15] 70.1% | [16] 69.9% | [17] 59.5% | [18] 90% | [19] 65.7%

CC1=CNNc2c3ncnc-3ncn21
inactive: [1] 98% | [2] 99.7% | [3] 107% | [4] 95.4% | [5] 108% | [6] 94.7% | [7] 96.6% | [8] 100% | [9] 102% | [10] 106% | [11] 104% | [12] 101% | [13] 102% | [14] 103% | [15] 103% | [16] 103% | [17] 101% | [18] 109% | [19] 108%

CCN1C(=S)N(CC)C2Nn3c(s/c(=C4\C(=O)N(C)c5ccccc54)c3=O)=NC21 (stereo not drawn)
inactive: [1] 44.9% | [2] 88.6% | [3] 73.1% | [4] 52.3% | [5] 29% | [6] 76.1% | [7] 32.3% | [8] 50.3% | [9] 56.2% | [10] 30.8% | [11] 34.6% | [12] 12.8% | [13] 51% | [14] 42.1% | [15] 53.5% | [16] 47.4% | [19] 70.2%
active: [17] 6.07%

CC[C@H](C)[C@@H]1NC(=O)[C@H]([C@@H](C)O)NC(=O)C(Cc2ccccc2)NC(=O)[C@@H]2CCCN2C(=O)C(C(C)C)NC(=O)C(Cc2ccccc2)NC(=O)CNC(=O)[C@@H]2CCCN2C1=O (stereo partly drawn)
inactive: [1] 82.5% | [2] 65.8% | [3] 85.3% | [4] 76% | [5] 55.7% | [7] 55.5% | [8] 56.6% | [9] 39.9% | [10] 79.7% | [11] 83.6% | [12] 20.9% | [13] 64% | [14] 26.4% | [15] 72.8% | [16] 74.2% | [17] 83.2% | [18] 60.7% | [19] 22.2%
active: [6] -18.4%

Cc1cc(Nc2nc(C(=O)Nc3ccccc3)nc3ccccc23)n[nH]1
inactive: [1] 77.5% | [2] 67.1% | [3] 56.5% | [4] 60% | [5] 37.6% | [6] 51.2% | [7] 59% | [8] 62.4% | [9] 56.2% | [10] 76% | [11] 66.2% | [12] 48.7% | [13] 61.5% | [14] 85.4% | [15] 71% | [16] 53.9% | [17] 78.7% | [18] 83% | [19] 50.9%

CC(=O)Nc1nc(C(=O)N2N=C(C)/C(=C/c3cccs3)C2=O)cs1
inactive: [1] 107% | [2] 101% | [3] 95.4% | [4] 99.1% | [5] 107% | [6] 99.1% | [7] 86.6% | [8] 101% | [9] 102% | [10] 104% | [11] 99.4% | [12] 102% | [13] 86% | [14] 111% | [15] 107% | [16] 106% | [17] 103% | [18] 91.7% | [19] 101%

CCCCCC/C=C\CCCCCCCCOc1ccc(CCOP(=O)(O)OCC[N+](C)(C)C)cc1
inactive: [1] 98.8% | [2] 102% | [3] 105% | [4] 72.8% | [5] 26.9% | [6] 60.7% | [7] 59% | [8] 79% | [9] 89.6% | [10] 86.4% | [11] 98% | [12] 74.8% | [13] 103% | [14] 88.3% | [15] 66.7% | [16] 89.9% | [17] 94.7% | [19] 88.1%

O=C(Nc1cccc(C(F)(F)F)c1)Nc1ccc(OCc2nnc(-c3ccccc3)o2)c(F)c1
inactive: [1] 35.7% | [2] 56.3% | [3] 61.6% | [4] 56.1% | [8] 29.9% | [9] 60.4% | [10] 32.6% | [11] 31.9% | [12] 22.1% | [13] 53.7% | [14] 42.9% | [15] 58.7% | [16] 17% | [17] 27.8% | [18] 70% | [19] 40.9%
active: [5] 6.12% | [6] -8.2% | [7] 1.68%

OCc1c(-c2ccccc2)nc2sccn12
active: [6] -8.39%
inactive: [1] 81.9% | [2] 106% | [3] 105% | [4] 95.5% | [5] 106% | [7] 105% | [8] 101% | [9] 101% | [10] 110% | [11] 109% | [12] 123% | [13] 109% | [14] 109% | [15] 102% | [16] 112% | [17] 73.7% | [19] 102%

Clc1nc(Cl)c2ncn(C/C=C/Cn3cnc4c(Cl)nc(Cl)nc43)c2n1
inactive: [1] 94.7% | [2] 94.2% | [3] 94.6% | [4] 94.3% | [5] 84.5% | [7] 27.7% | [8] 71.6% | [9] 93.2% | [10] 63.3% | [11] 44.2% | [12] 17.4% | [13] 111% | [14] 96.4% | [15] 62.3% | [16] 60.4% | [17] 46.8% | [19] 101%
active: [6] -13.3%

CSc1ccccc1C#C/C=C\C#Cc1ccccc1N1CCCCC1=O
inactive: [1] 103% | [2] 91.2% | [3] 110% | [4] 88.2% | [5] 93.3% | [6] 63.8% | [7] 99.7% | [8] 48.6% | [9] 106% | [10] 108% | [11] 107% | [12] 143% | [13] 89.2% | [14] 90.8% | [15] 101% | [16] 111% | [17] 93.4% | [19] 104%

Cc1oc2nc[nH]c(=O)c2c1C(=O)/C=C/c1ccc(Cl)cc1
active: [4] 6.15% | [6] -4.23% | [11] 6.76% | [12] -63.2%
inactive: [1] 39.7% | [2] 94% | [3] 45.2% | [5] 21% | [7] 17.5% | [8] 31.7% | [9] 29.7% | [10] 70.8% | [13] 71% | [14] 22.3% | [15] 50.1% | [16] 77% | [17] 14.5% | [19] 82.3%
